According to PubChem BioAssay (NCATS):
Results filed as inconclusive are left out. A call without a number means that no potency is given here. Active and inactive are the calls of the source. The call rests on the fitted dose curve; in most records, active means well fitted inhibition curve with a large enough effect; inconclusive means small, poorly fitted or top-dose-only effect; inactive means flat fitted curve, though single readings scatter.

Columns and labels:
Test in all cases: qHTS profiling for inhibitors of Plasmodium falciparum proliferation (AID 504749); further: nearly all actives have a fitted effect of over 60% in size
Conditions in all cases: P. falciparum in erythrocytes, SYBR Green DNA, 72 h; series mostly up to 28.7 µM
[1] = test system: 3D7
Summary of the method: (§1)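 P. falciparum-infected erythrocytes (0.3% parasitemia, 2.5% hematocrit final) were exposed to compounds for 72 h at 37 C in 5% CO2, then lysed with SYBR Green buffer overnight at room temperature; parasite DNA fluorescence was normalized to artemisinin and DMSO controls.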

[2] = test system: C2A
Summary of the method: as §1

[3] = test system: CP194
Summary of the method: as §1

[4] = test system: CP201
Summary of the method: as §1

[5] = test system: CP237
Summary of the method: as §1

[6] = test system: CP250
Summary of the method: as §1

[7] = test system: CP256
Summary of the method: as §1

[8] = test system: CP269
Summary of the method: as §1

[9] = test system: CP305
Summary of the method: as §1

[10] = test system: CP315
Summary of the method: as §1

[11] = test system: CP329
Summary of the method: as §1

[12] = test system: DIV30
Summary of the method: as §1

[13] = test system: JCK
Summary of the method: as §1

[14] = test system: P94_40
Summary of the method: as §1

[15] = test system: PAD
Summary of the method: as §1

[16] = test system: PC15
Summary of the method: as §1

[17] = test system: SC27B
Summary of the method: as §1

[18] = test system: TAB109
Summary of the method: as §1

[19] = test system: TAB113
Summary of the method: as §1

[20] = test system: TAB165
Summary of the method: as §1
Potency means the concentration at half of the fitted maximal effect.

Structure (SMILES)	Potency [1]	Potency [2]	Potency [3]	Potency [4]	Potency [5]	Potency [6]	Potency [7]	Potency [8]	Potency [9]	Potency [10]	Potency [11]	Potency [12]	Potency [13]	Potency [14]	Potency [15]	Potency [16]	Potency [17]	Potency [18]	Potency [19]	Potency [20]
CNC1C(O)C(OC2C(NC(=O)C(O)CN)CC(N)C(OC3OC(CN)C(O)C(O)C3O)C2O)OCC1(C)O (stereo not drawn)	inactive	inactive	inactive	inactive	inactive	inactive	inactive	inactive	inactive	inactive	inactive	inactive	inactive	inactive	inactive	inactive	inactive	inactive	inactive	inactive
Nc1ncn(C2C[C@H](O)[C@@H](CO)O2)c(=O)n1 (stereo partly drawn)	inactive	inactive	inactive	inactive	inactive	inactive	inactive	inactive	inactive	inactive	inactive	inactive	inactive	inactive	inactive	inactive	inactive	inactive	inactive	inactive
Cc1ccc(/C=C2/C(=O)C3(C)CCC2C3(C)C)cc1 (stereo not drawn)	inactive	inactive	inactive	inactive	inactive	inactive	inactive	inactive	inactive	inactive	inactive	inactive	inactive	inactive	inactive	inactive	inactive	inactive	inactive	inactive
CO[C@H]1C[C@@H]2CC[C@@H](C)[C@@](O)(O2)C(=O)C(=O)N2CCCC[C@H]2C(=O)O[C@H]([C@H](C)C[C@@H]2CC[C@@H](O)[C@H](OC)C2)CC(=O)[C@H](C)/C=C(\C)[C@@H](O)[C@@H](OC)C(=O)[C@H](C)C[C@H](C)/C=C/C=C/C=C/1C	2820 nM (active)	3550 nM (active)	3380 nM (active)	6010 nM (active)	5010 nM (active)	3550 nM (active)	4470 nM (active)	4260 nM (active)	6750 nM (active)	4260 nM (active)	4260 nM (active)	1900 nM (active)	10000 nM (active)	2240 nM (active)	1000 nM (active)	3980 nM (active)	2510 nM (active)	2240 nM (active)	2510 nM (active)	1780 nM (active)
Cc1onc(-c2c(F)cccc2Cl)c1C(=O)NC1C(=O)N2C1SC(C)(C)C2C(=O)O (stereo not drawn)	inactive	inactive	inactive	inactive	inactive	inactive	inactive		inactive	inactive	inactive	inactive	inactive	inactive	inactive	inactive	inactive	inactive	inactive	inactive
NCCCCC(N)C(=O)O (stereo not drawn)	inactive	inactive	inactive	inactive	inactive	inactive	inactive	inactive	inactive	inactive	inactive	inactive	inactive	inactive	inactive	inactive	inactive	inactive	inactive	inactive
CC(CCC(=O)O)C1CCC2C3C(=O)C[C@@H]4CC(=O)CC[C@@]4(C)C3CC(=O)[C@]12C (stereo partly drawn)	inactive	inactive	inactive	inactive	inactive	inactive	inactive	inactive	inactive	inactive	inactive	inactive	inactive	inactive	inactive	inactive	inactive	inactive	inactive	inactive
C=C1NC(=O)c2cc(CN(C)c3ccc(C(=O)N[C@@H](CCC(=O)O)C(=O)O)s3)ccc2N1	inactive	inactive	inactive	inactive		inactive	inactive	inactive	inactive	inactive	inactive	inactive	inactive	inactive		inactive	inactive	inactive	inactive	inactive
C/C(=C(/CCO)SS/C(CCO)=C(\C)N(C=O)Cc1cnc(C)nc1N)N(C=O)Cc1cnc(C)nc1N	inactive	inactive	inactive	inactive	inactive	inactive	inactive	inactive	inactive	inactive	inactive	inactive	inactive	inactive	inactive	inactive	inactive		inactive	inactive
CCCCC(=O)O[C@]1(C(=O)CO)CCC2C3CCC4=CC(=O)CCC4(C)C3C(O)CC21C (stereo partly drawn)	inactive	inactive	inactive	inactive	inactive	inactive	inactive	inactive	inactive	inactive	inactive	inactive	inactive	inactive	inactive	inactive	inactive	inactive	inactive	inactive
NC(=O)c1ncn(C2OC(CO)C(O)C2O)c1N (stereo not drawn)	inactive	inactive	inactive	inactive	inactive	inactive	inactive	inactive	inactive	inactive	inactive	inactive	inactive	inactive	inactive	inactive	inactive	inactive	inactive	inactive
O=C(O)C(O)c1ccccc1 (stereo not drawn)	inactive	inactive	inactive	inactive	inactive	inactive		inactive	inactive	inactive	inactive	inactive	inactive	inactive	inactive	inactive	inactive	inactive	inactive	inactive
CC1(C(=O)O)CCC2(C)CCC3(C)C(=CC(=O)C4C5(C)CCC(O)C(C)(C)C5CCC43C)C2C1 (stereo not drawn)	inactive	inactive	inactive	inactive	inactive	inactive	inactive	inactive	inactive	inactive	inactive	inactive	inactive	inactive	inactive	inactive	inactive	inactive	inactive	inactive
CCCCCOC(=O)Nc1nc(=O)n(C2O[C@H](C)[C@@H](O)[C@@H]2O)cc1F (stereo partly drawn)	inactive	inactive	inactive	inactive		inactive		inactive	inactive	inactive	inactive	inactive	inactive	inactive	inactive	inactive	inactive	inactive	inactive	inactive
CO/N=C(/C(=O)N[C@@H]1C(=O)N2C(C(=O)O)=C(CSc3nnnn3C)CS[C@H]12)c1csc(N)n1	inactive	inactive	inactive	inactive	inactive	inactive	inactive	inactive	inactive	inactive	inactive	inactive	inactive	inactive	inactive	inactive	inactive	inactive	inactive	inactive
CC[C@H](C)[C@H]1O[C@]2(CC[C@@H]1C)C[C@@H]1C[C@@H](C/C=C(\C)[C@H](O[C@@H]3C[C@H](OC)[C@H](O[C@@H]4C[C@H](OC)[C@@H](O)[C@H](C)O4)[C@H](C)O3)[C@@H](C)/C=C/C=C3\CO[C@@H]4[C@H](O)C(C)=C[C@@H](C(=O)O1)[C@]34O)O2	1410 nM (active)	1410 nM (active)	1350 nM (active)	1510 nM (active)	2240 nM (active)	891 nM (active)	708 nM (active)	1350 nM (active)	1690 nM (active)		1350 nM (active)		15800 nM (active)	1120 nM (active)	1410 nM (active)	2820 nM (active)	1000 nM (active)	1260 nM (active)	891 nM (active)	794 nM (active)
C[C@@H](O)[C@@H]1C(=O)N2C(C(=O)O)=C([C@H]3CCCO3)S[C@H]12	inactive	inactive	inactive		inactive	inactive	inactive	inactive	inactive	inactive	inactive	inactive	inactive	inactive	inactive	inactive	inactive	inactive	inactive	inactive
CCN(CC)CC(=O)Nc1c(C)cc(C)cc1C	inactive	inactive	inactive	inactive	inactive	inactive	inactive	inactive	inactive	inactive	inactive	inactive	inactive	inactive	inactive	inactive	inactive	inactive	inactive	inactive
OCC(CO)NC1C[C@](O)(CO)[C@@H](O)[C@H](O)[C@H]1O (stereo partly drawn)	inactive	inactive	inactive	inactive	inactive	inactive	inactive	inactive	inactive	inactive	inactive	inactive	inactive	inactive	inactive	inactive	inactive	inactive	inactive	inactive
O=C(O)c1ccc(N[C@@H]2OC[C@@H](O)[C@@H](O)[C@@H]2O)cc1	inactive	inactive	inactive	inactive	inactive	inactive	inactive	inactive	inactive	inactive	inactive	inactive	inactive	inactive	inactive	inactive	inactive	inactive	inactive	inactive
OCC1OC(O)C(O)C(O)C1O (stereo not drawn)	inactive	inactive	inactive	inactive	inactive	inactive	inactive		inactive	inactive	inactive	inactive	inactive	inactive	inactive	inactive	inactive	inactive	inactive	inactive
O=C(O)Cc1sc(-c2ccc(Cl)cc2)nc1-c1ccccc1	inactive	inactive	inactive	inactive	inactive	inactive	inactive	inactive	inactive	inactive	inactive	inactive	inactive	inactive	inactive	inactive	inactive	inactive	inactive	inactive
CO/N=C(/C(=O)N[C@@H]1C(=O)N2C(C(=O)O)=C(CSc3cnns3)CS[C@H]12)c1csc(N)n1	inactive	inactive	inactive	inactive	inactive	inactive	inactive	inactive	inactive	inactive	inactive	inactive	inactive	inactive	inactive	inactive	inactive		inactive	inactive
